# In publication PMC9911399, “Two distinct binding modes provide the RNA-binding protein RbFox with extraordinary sequence specificity”:
# Substitutions are numbered along the chain they refer to; changes in the protein carry UniProt numbers. The full ranking holds about 16,000 sequences; the median of “ka relative to ugcaugu” is about 0.0091, and the highest 2% start at about 0.032. What follows is part of a selection rich in the highest values, with near analogues and random picks from the rest.
# T1: RBFOX1 RRM (Homo sapiens, UniProt Q9NWB1 109-208)
# T1 sequence: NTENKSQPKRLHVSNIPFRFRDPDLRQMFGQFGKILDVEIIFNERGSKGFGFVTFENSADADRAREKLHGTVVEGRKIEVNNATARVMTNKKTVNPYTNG
# B1: UGACAAG (DNA:RNA)
# RNA: GGGAGACCGGAAUUCAGAUUGUCCUGACAAGUUAAAUCCCGUCGUAGCCACCA
# DNA 1: CAATCTGAATTCCGGTCTCCC
# DNA 2: TGGTGGCTACGACGGGATT
# B2: ACGCUGG (DNA:RNA)
# RNA: B1 RNA with U25A, G26C, A27G, A29U, A30G
# DNA 1: CAATCTGAATTCCGGTCTCCC
# DNA 2: TGGTGGCTACGACGGGATT
# B3: UGGCAAU (DNA:RNA)
# RNA: B1 RNA with A27G, G31U
# DNA 1: CAATCTGAATTCCGGTCTCCC
# DNA 2: TGGTGGCTACGACGGGATT
# B4: CACCCCG (DNA:RNA)
# RNA: B1 RNA with U25C, G26A, A27C, A29C, A30C
# DNA 1: CAATCTGAATTCCGGTCTCCC
# DNA 2: TGGTGGCTACGACGGGATT
# B5: CUUGCCC (DNA:RNA)
# RNA: GGGAGACCGGAAUUCAGAUUGUCCCUUGCCCUUAAAUCCCGUCGUAGCCACCA
# DNA 1: CAATCTGAATTCCGGTCTCCC
# DNA 2: TGGTGGCTACGACGGGATT
# B6: CAAUCGU (DNA:RNA)
# RNA: B5 RNA with U26A, U27A, G28U, C30G, C31U
# DNA 1: CAATCTGAATTCCGGTCTCCC
# DNA 2: TGGTGGCTACGACGGGATT
# B7: ACUUACA (DNA:RNA)
# RNA: B5 RNA with C25A, U26C, G28U, C29A, C31A
# DNA 1: CAATCTGAATTCCGGTCTCCC
# DNA 2: TGGTGGCTACGACGGGATT
# B8: CACUUGG (DNA:RNA)
# RNA: B5 RNA with U26A, U27C, G28U, C29U, C30G, C31G
# DNA 1: CAATCTGAATTCCGGTCTCCC
# DNA 2: TGGTGGCTACGACGGGATT
# B9: CGGAAUG (DNA:RNA)
# RNA: B1 RNA with U25C, A27G, C28A, A30U
# DNA 1: CAATCTGAATTCCGGTCTCCC
# DNA 2: TGGTGGCTACGACGGGATT
# B10: AGGAAUG (DNA:RNA)
# RNA: B1 RNA with U25A, A27G, C28A, A30U
# DNA 1: CAATCTGAATTCCGGTCTCCC
# DNA 2: TGGTGGCTACGACGGGATT
# B11: CGUAAUG (DNA:RNA)
# RNA: B1 RNA with U25C, A27U, C28A, A30U
# DNA 1: CAATCTGAATTCCGGTCTCCC
# DNA 2: TGGTGGCTACGACGGGATT
# B12: GUAAAUG (DNA:RNA)
# RNA: B1 RNA with U25G, G26U, C28A, A30U
# DNA 1: CAATCTGAATTCCGGTCTCCC
# DNA 2: TGGTGGCTACGACGGGATT
# B13: GUAAUGU (DNA:RNA)
# RNA: B5 RNA with C25G, U27A, G28A, C29U, C30G, C31U
# DNA 1: CAATCTGAATTCCGGTCTCCC
# DNA 2: TGGTGGCTACGACGGGATT
# B14: AGGAAUC (DNA:RNA)
# RNA: B1 RNA with U25A, A27G, C28A, A30U, G31C
# DNA 1: CAATCTGAATTCCGGTCTCCC
# DNA 2: TGGTGGCTACGACGGGATT
# B15: UCGAAUG (DNA:RNA)
# RNA: B1 RNA with G26C, A27G, C28A, A30U
# DNA 1: CAATCTGAATTCCGGTCTCCC
# DNA 2: TGGTGGCTACGACGGGATT
# B16: UCGAUUG (DNA:RNA)
# RNA: B1 RNA with G26C, A27G, C28A, A29U, A30U
# DNA 1: CAATCTGAATTCCGGTCTCCC
# DNA 2: TGGTGGCTACGACGGGATT
# B17: AGGAUUG (DNA:RNA)
# RNA: B1 RNA with U25A, A27G, C28A, A29U, A30U
# DNA 1: CAATCTGAATTCCGGTCTCCC
# DNA 2: TGGTGGCTACGACGGGATT
# B18: GGAAUGU (DNA:RNA)
# RNA: B1 RNA with U25G, C28A, A29U, A30G, G31U
# DNA 1: CAATCTGAATTCCGGTCTCCC
# DNA 2: TGGTGGCTACGACGGGATT
# B19: UCGAAUC (DNA:RNA)
# RNA: B1 RNA with G26C, A27G, C28A, A30U, G31C
# DNA 1: CAATCTGAATTCCGGTCTCCC
# DNA 2: TGGTGGCTACGACGGGATT
# B20: CGUCCGU (DNA:RNA)
# RNA: B5 RNA with U26G, G28C, C30G, C31U
# DNA 1: CAATCTGAATTCCGGTCTCCC
# DNA 2: TGGTGGCTACGACGGGATT
# B21: UAACCGC (DNA:RNA)
# RNA: B1 RNA with G26A, A29C, A30G, G31C
# DNA 1: CAATCTGAATTCCGGTCTCCC
# DNA 2: TGGTGGCTACGACGGGATT
# B22: CAACUUU (DNA:RNA)
# RNA: B1 RNA with U25C, G26A, A29U, A30U, G31U
# DNA 1: CAATCTGAATTCCGGTCTCCC
# DNA 2: TGGTGGCTACGACGGGATT
# B23: UUGCAAU (DNA:RNA)
# RNA: B1 RNA with G26U, A27G, G31U
# DNA 1: CAATCTGAATTCCGGTCTCCC
# DNA 2: TGGTGGCTACGACGGGATT
# B24: CACCGUG (DNA:RNA)
# RNA: B1 RNA with U25C, G26A, A27C, A29G, A30U
# DNA 1: CAATCTGAATTCCGGTCTCCC
# DNA 2: TGGTGGCTACGACGGGATT
# B25: AGUCCAG (DNA:RNA)
# RNA: B1 RNA with U25A, A27U, A29C
# DNA 1: CAATCTGAATTCCGGTCTCCC
# DNA 2: TGGTGGCTACGACGGGATT
# B26: AGGCAGA (DNA:RNA)
# RNA: B1 RNA with U25A, A27G, A30G, G31A
# DNA 1: CAATCTGAATTCCGGTCTCCC
# DNA 2: TGGTGGCTACGACGGGATT
# B27: AGAGAAG (DNA:RNA)
# RNA: B1 RNA with U25A, C28G
# DNA 1: CAATCTGAATTCCGGTCTCCC
# DNA 2: TGGTGGCTACGACGGGATT
# B28: CCGGGUU (DNA:RNA)
# RNA: B5 RNA with U26C, U27G, C29G, C30U, C31U
# DNA 1: CAATCTGAATTCCGGTCTCCC
# DNA 2: TGGTGGCTACGACGGGATT
# B29: GGGAGUU (DNA:RNA)
# RNA: B1 RNA with U25G, A27G, C28A, A29G, A30U, G31U
# DNA 1: CAATCTGAATTCCGGTCTCCC
# DNA 2: TGGTGGCTACGACGGGATT
# B30: GUCGGGU (DNA:RNA)
# RNA: B5 RNA with C25G, U27C, C29G, C30G, C31U
# DNA 1: CAATCTGAATTCCGGTCTCCC
# DNA 2: TGGTGGCTACGACGGGATT
# B31: GGAGUUU (DNA:RNA)
# RNA: B1 RNA with U25G, C28G, A29U, A30U, G31U
# DNA 1: CAATCTGAATTCCGGTCTCCC
# DNA 2: TGGTGGCTACGACGGGATT
# B32: GGGGAGU (DNA:RNA)
# RNA: B1 RNA with U25G, A27G, C28G, A30G, G31U
# DNA 1: CAATCTGAATTCCGGTCTCCC
# DNA 2: TGGTGGCTACGACGGGATT
# B33: ACCGGGU (DNA:RNA)
# RNA: B5 RNA with C25A, U26C, U27C, C29G, C30G, C31U
# DNA 1: CAATCTGAATTCCGGTCTCCC
# DNA 2: TGGTGGCTACGACGGGATT
# B34: GUCCGGG (DNA:RNA)
# RNA: B1 RNA with U25G, G26U, A27C, A29G, A30G
# DNA 1: CAATCTGAATTCCGGTCTCCC
# DNA 2: TGGTGGCTACGACGGGATT
# B35: GUUUGGG (DNA:RNA)
# RNA: B5 RNA with C25G, G28U, C29G, C30G, C31G
# DNA 1: CAATCTGAATTCCGGTCTCCC
# DNA 2: TGGTGGCTACGACGGGATT
# B36: GGGUUUG (DNA:RNA)
# RNA: B1 RNA with U25G, A27G, C28U, A29U, A30U
# DNA 1: CAATCTGAATTCCGGTCTCCC
# DNA 2: TGGTGGCTACGACGGGATT
# B37: GGGUUUU (DNA:RNA)
# RNA: B1 RNA with U25G, A27G, C28U, A29U, A30U, G31U
# DNA 1: CAATCTGAATTCCGGTCTCCC
# DNA 2: TGGTGGCTACGACGGGATT
# B38: CGGGUUU (DNA:RNA)
# RNA: B5 RNA with U26G, U27G, C29U, C30U, C31U
# DNA 1: CAATCTGAATTCCGGTCTCCC
# DNA 2: TGGTGGCTACGACGGGATT
# B39: GGGUUGU (DNA:RNA)
# RNA: B1 RNA with U25G, A27G, C28U, A29U, A30G, G31U
# DNA 1: CAATCTGAATTCCGGTCTCCC
# DNA 2: TGGTGGCTACGACGGGATT
# Target: T1, RBFOX1 RRM
# Test: EMSA; HiTS-Eq, 1 nM pool, 10 min; buffer printed only for the single-RNA assays: 10 mM Tris pH 7.5, 150 mM NaCl, 3.4 mM EDTA, 0.001% NP-40, 30 C
# Settings: tags: His6 N-terminal (pET28a); label: 5' 32P
# Outline: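 Purified wild-type or mutant RbFox RRM at increasing concentrations was equilibrated with 1 nM of 5′-radiolabelled RNA carrying 7 randomized nucleotides for 10 min in 50 µL. Unbound RNA was separated by 8% native PAGE and sequenced. Relative association constants came from read-count changes of each RNA species compared with the control reaction, normalised to the cognate motif.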
row,Binder,binding signal
1,B1,0.0143 KA relative to UGCAUGU
2,B2,0.0175 KA relative to UGCAUGU
3,B3,0.0132 KA relative to UGCAUGU
4,B4,0.002 KA relative to UGCAUGU
5,B5,0.00752 KA relative to UGCAUGU
6,B6,0.00595 KA relative to UGCAUGU
7,B7,0.00166 KA relative to UGCAUGU
8,B8,0.0107 KA relative to UGCAUGU
9,B9,0.0596 KA relative to UGCAUGU
10,B10,0.0471 KA relative to UGCAUGU
11,B11,0.0127 KA relative to UGCAUGU
12,B12,0.00894 KA relative to UGCAUGU
13,B13,0.0122 KA relative to UGCAUGU
14,B14,0.0141 KA relative to UGCAUGU
15,B15,0.0323 KA relative to UGCAUGU
16,B16,0.0206 KA relative to UGCAUGU
17,B17,0.0293 KA relative to UGCAUGU
18,B18,0.0563 KA relative to UGCAUGU
19,B19,0.0109 KA relative to UGCAUGU
20,B20,0.0125 KA relative to UGCAUGU

row,Binder,binding signal
1,B21,0.0039 KA relative to UGCAUGU
2,B22,0.000994 KA relative to UGCAUGU
3,B23,0.0162 KA relative to UGCAUGU
4,B24,0.0057 KA relative to UGCAUGU
5,B25,0.00711 KA relative to UGCAUGU
6,B26,0.00971 KA relative to UGCAUGU
7,B27,0.00984 KA relative to UGCAUGU
8,B28,0.0196 KA relative to UGCAUGU
9,B29,0.0324 KA relative to UGCAUGU
10,B30,0.0137 KA relative to UGCAUGU
11,B31,0.0247 KA relative to UGCAUGU
12,B32,0.0316 KA relative to UGCAUGU
13,B33,0.013 KA relative to UGCAUGU
14,B34,0.00708 KA relative to UGCAUGU
15,B35,0.0128 KA relative to UGCAUGU
16,B36,0.0349 KA relative to UGCAUGU
17,B37,0.0323 KA relative to UGCAUGU
18,B38,0.0393 KA relative to UGCAUGU
19,B39,0.0284 KA relative to UGCAUGU
